In PubChem BioAssay AID1850 (Southern Research Specialized Biocontainment Screening …, 2009):
The campaign covered roughly 310,000 compounds. About 1,000 (0.32%) were called active. No rule for the calls is given here. Not all results are given here. Results with a measured potency or affinity are listed apart.

Assay: Inhibition of PhoP regulon, Salmonella typhi GFP reporter cells, confirmation, 4 h (AID 1850);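 also: 0% = induced wells with vehicle and 100% = uninduced wells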
Settings: Salmonella Typhi PhoP-promoter GFP reporter, fluorescence, at 50 µM, stronger effect = higher value
With `O=C(N1CCOCC1)N1CCN(S(=O)(=O)N2CCCCC2)CC1` the inhibition was 5.81% (inactive). For `COc1ccc(NC2CCCN(C(=O)C3=NN(C)C(=O)CC3)C2)cc1OC` (stereo unspecified), the inhibition was -1.12% (inactive). In the case of `Cc1cccc(N2CCN(Cc3nc(-c4cccc(Cl)c4)oc3C)CC2)n1`, the inhibition is reported as -3.9% (inactive). With `Oc1[nH]c2ccc(Br)cc2c1N=Nc1ccc(F)cc1` the inhibition was -81.9% (inactive). With `Cc1cc(=O)c2cc(Br)ccc2[nH]1` the inhibition was 6.88% (inactive). With `O=C(NCC1CCCO1)c1onc(CSc2ccc(F)c(F)c2)c1C(=O)O` (stereo unspecified) the inhibition was 1.53% (inactive). For `C=CCNC(=O)CN1CCC(c2nc3cc(C)c(C)cc3[nH]2)CC1`, the inhibition was 2.77% (inactive). In the case of `O=[N+]([O-])c1ccc(/C=N/N2CCCCC2)cc1`, the inhibition is reported as 2.58% (inactive). In the case of `CCOc1ccc(-c2c(C(=O)N/N=C/c3ccc(OC)cc3)nnn2-c2nonc2N)cc1`, the inhibition is reported as -14% (inactive). With `O=C(Cc1ccc(Cl)cc1)Nc1ccc(S(=O)(=O)Nc2cnc3ccccc3n2)cc1` the inhibition was -6.63% (inactive). With `CC1CCCCC1NC(=O)c1ccc(NS(=O)(=O)c2ccc3[nH]c(=O)[nH]c3c2)cc1` (stereo unspecified) the inhibition was 0.81% (inactive). For `Cc1ccc(NC(=O)c2cc([N+](=O)[O-])ccc2Cl)c(O)c1`, the inhibition was 4.62% (inactive). For `CC(=O)Oc1c(C)cc(Cl)cc1C(=O)Nc1ccc([N+](=O)[O-])cc1Cl`, the inhibition was 3.87% (inactive). In the case of `CC[C@H](C)Cc1cn([C@@H](CCCCN)C(=O)NCCCCCCCCCCC(=O)N2CCNCC2)nn1`, the inhibition is reported as 1.01% (inactive). With `CCOC(=O)N1CCN(C(=O)c2cc(COc3ccc4ncccc4c3)on2)CC1` the inhibition was -2.35% (inactive). For `COc1cc(OC)c(OC)cc1CNCCc1cccc(F)c1`, the inhibition was 3.05% (inactive). With `COc1cccc(CNCCc2ccccc2)c1OC` the inhibition was 15.4% (inactive). With `Fc1ccc(CNCCc2ccccc2F)cc1` the inhibition was 20.1% (inactive). For `CCc1ccc(CNCCc2ccc(F)cc2)cc1`, the inhibition was 7.65% (inactive). In the case of `Fc1ccc(CCNCc2cccc(Cl)c2)cc1`, the inhibition is reported as -1.17% (inactive). In the case of `CCc1ccc(CNCCc2ccccc2F)cc1`, the inhibition is reported as 19.3% (inactive). For `COc1cccc(CNCCc2cccc(F)c2)c1OC`, the inhibition was 6.94% (inactive). With `COc1cc(OC)c(OC)cc1CNCCc1ccc(F)cc1` the inhibition was 1.12% (inactive). With `CCN(c1ccccc1)S(=O)(=O)c1csc(C(N)=O)c1` the inhibition was 1.57% (inactive). With `O=C(CS(=O)(=O)c1ccc(Cl)cc1)Nc1nnc(-c2cccs2)o1` the inhibition was -4.66% (inactive). In the case of `CC(C)C(NC(=O)/C=C/c1cccc([N+](=O)[O-])c1)C(C)C`, the inhibition is reported as -9.13% (inactive). In the case of `CCOC(=O)N1CCC(NC(=O)c2cnn3c(C(F)(F)F)cc(-c4cccc(OC)c4)nc23)CC1`, the inhibition is reported as -1% (inactive). With `COc1ccccc1S(=O)(=O)CC(O)COc1ccccc1Cl` (stereo unspecified) the inhibition was -5.18% (inactive). For `CN(CCc1ccccn1)C(=O)Nc1ccc(F)cc1`, the inhibition was -7.13% (inactive). For `COc1ccc(-c2ccc(CCC(=O)O)n2NC(=O)c2cccs2)cc1`, the inhibition was -5.76% (inactive). For `CN(CC(=O)Nc1ccccc1Cl)C(=O)COC(=O)c1cc([N+](=O)[O-])ccc1N1CCOCC1`, the inhibition was -1.8% (inactive). For `Fc1ccc(CNCc2ccccc2Cl)cc1`, the inhibition was 10.6% (inactive). For `Fc1ccc(CNCCc2ccccc2)cc1`, the inhibition was 14.4% (inactive). For `c1csc(CNCc2ccncc2)c1`, the inhibition was 1.76% (inactive). In the case of `Brc1ccc(CNCc2cccs2)cc1`, the inhibition is reported as -4.52% (inactive). With `O=C(COc1ccc(Br)cc1)N1CCN(Cc2c[nH]c3ccccc23)CC1` the inhibition was 1.07% (inactive). With `O=C(NCc1ccco1)/C(=C\c1ccco1)NC(=O)c1ccco1` the inhibition was -9.29% (inactive). In the case of `CC1=NN(c2ccc([N+](=O)[O-])cc2)C(c2ccccc2)C1` (stereo unspecified), the inhibition is reported as -7.1% (inactive). For `CC1(C)CC(=O)C2=C(C1)NC(=O)CC2c1cc(F)ccc1F` (stereo unspecified), the inhibition was 8.24% (inactive). In the case of `CC1(C)C2CCC1(CS(=O)(=O)N1CCN(c3ccc(F)cc3)CC1)C(=O)C2` (stereo unspecified), the inhibition is reported as -7.85% (inactive). With `COc1ccc(S(=O)(=O)NC(C)C(=O)NCc2cccnc2)cc1Cl` (stereo unspecified) the inhibition was -1.39% (inactive). With `Cc1ccc2c(c1)[C@@H]1CN(C)CC[C@@H]1N2S(=O)(=O)c1ccc([N+](=O)[O-])cc1` the inhibition was 0.95% (inactive). With `Cc1ccc2c(c1)C1CN(C)CCC1N2S(=O)(=O)c1ccccc1` (stereo unspecified) the inhibition was 4.23% (inactive). For `CN(C)c1cc[n+](CC(=O)c2ccc(OC(F)F)cc2)cc1`, the inhibition was 19.8% (inactive). For `COc1ccc(CNC(=O)c2cc(COc3c(F)cccc3F)on2)cc1OC`, the inhibition was -2.31% (inactive). With `O=C(O)CCc1ccc(-c2ccc(Br)cc2)n1-c1cccc(O)c1` the inhibition was -2.3% (inactive). With `CCCCCOC(=O)CSc1nc2c(c(=O)[nH]c(=O)n2C)n1CCc1ccccc1` the inhibition was 2.47% (inactive). For `COCc1c(C(=O)OCC(=O)N2c3ccccc3CC2C)oc2ccccc12` (stereo unspecified), the inhibition was -3.75% (inactive). In the case of `CC(C)CCC(CCNCc1ccccn1)c1ccc2c(c1)OCO2` (stereo unspecified), the inhibition is reported as 21.8% (inactive). In the case of `CC(C)C(CCNCc1ccccn1)c1ccc(Cl)cc1` (stereo unspecified), the inhibition is reported as -0.74% (inactive). With `CC(=O)n1cc([C@H]2C=C(C(N)=O)O[C@@H](OCc3ccc(CO)cc3)C2)c2ccccc21` the inhibition was 2.45% (inactive). In the case of `CCCOC(=O)C[N+](C)(C)CCOC1CC2CCC1(C)C2(C)C` (stereo unspecified), the inhibition is reported as -4.95% (inactive). For `CCCCOC(=O)C[N+](C)(C)CCOC1CC2CCC1(C)C2(C)C` (stereo unspecified), the inhibition was -1.52% (inactive). With `Cc1ccc(Nc2ccc([N+](=O)[O-])ccc2=O)cc1` the inhibition was -3.8% (inactive). For `Cc1cccc(C(=O)NCC(=O)N2CCN(c3ccc(Cl)cc3)CC2)c1`, the inhibition was 4.53% (inactive). In the case of `Cc1cc(C)nc(NCCO)n1`, the inhibition is reported as 1.84% (inactive). With `Fc1ccc(Sc2ccccc2CNC2=NCCN2)cc1` the inhibition was -8.62% (inactive). In the case of `Fc1ccccc1Sc1ccccc1CNC1=NCCN1`, the inhibition is reported as 2.16% (inactive). For `COc1ccc(C)cc1NC(=O)C1CCN(S(=O)(=O)c2ccc3c(c2)NC(=O)CO3)CC1`, the inhibition was -3.38% (inactive). In the case of `CCCCn1c(N)c(N(CC(C)C)C(=O)c2cc(-c3ccc(OC)c(OC)c3)nc3ccccc23)c(=O)[nH]c1=O`, the inhibition is reported as 11.8% (inactive). With `CC(=O)c1cc(C(=O)NC2CCCc3c2cnn3-c2cc(C)cc(C)c2)[nH]n1` (stereo unspecified) the inhibition was -9.06% (inactive). In the case of `O=C(Nc1nc2ccccc2[nH]1)c1cccc(F)c1`, the inhibition is reported as 0.03% (inactive). In the case of `CC(C)n1cnc2c(Nc3cccc(F)c3)nc(NCCO)nc21`, the inhibition is reported as -14.7% (inactive). For `Cc1cccc(OCc2nnc3n2CCCCC3)c1`, the inhibition was -4.01% (inactive). In the case of `CCOC(=O)N1CCN(S(=O)(=O)c2ccc(C(=O)Nc3nnc(CSC)o3)cc2)CC1`, the inhibition is reported as -31.1% (inactive). For `CC(OC(=O)c1ccccc1Nc1ccc(SC(F)F)cc1)C(N)=O` (stereo unspecified), the inhibition was -1.22% (inactive). With `C#CCOCCOCCOCCNc1nc(N2CCN(C(=O)CCCCCCCCCCNC(=O)[C@@H](CCSC)n3cc(CCO)nn3)CC2)nc(N2CCN(C(=O)CCCCCCCCCCNC(=O)[C@H](CCC(=O)O)n3cc(CCCCCN)nn3)CC2)n1` the inhibition was 1.19% (inactive). For `C#CCOCCOCCOCCNc1nc(N2CCN(C(=O)CCCCCCCCCCNC(=O)[C@H]([C@@H](C)CC)n3cc(CCCCN=C(N)N)nn3)CC2)nc(N2CCN(C(=O)CCCCCCCCCCNC(=O)[C@H](CO)n3cc(CCCSC)nn3)CC2)n1`, the inhibition was 0.56% (inactive). With `C#CCOCCOCCOCCNc1nc(N2CCN(C(=O)CCCCCCCCCCNC(=O)[C@@H](CCSC)n3cc(CCO)nn3)CC2)nc(N2CCN(C(=O)CCCCCCCCCCNC(=O)[C@H](CCSC)n3cc(CCO)nn3)CC2)n1` the inhibition was 2.16% (inactive). For `C#CCOCCOCCOCCNc1nc(N2CCN(C(=O)CCCCCCCCCCNC(=O)[C@@H](CCSC)n3cc(CCO)nn3)CC2)nc(N2CCN(C(=O)CCCCCCCCCCNC(=O)[C@H](CO)n3cc(CCCCCN)nn3)CC2)n1`, the inhibition was 14.1% (inactive). With `CC(=O)Oc1ccc(C(=O)Nc2cc(C)on2)cc1` the inhibition was 3.46% (inactive). In the case of `Nc1cccc(C(=O)N/N=C/c2ccsc2)c1`, the inhibition is reported as -10.7% (inactive). With `NC(=S)N=Nc1c(O)[nH]c2ccccc12` the inhibition was -2.48% (inactive). With `Oc1[nH]c2ccc(Br)cc2c1N=NC(=S)Nc1ccc(F)cc1` the inhibition was 14.4% (inactive). For `N=C(N)N=Nc1c(O)[nH]c2ccc(Br)cc12`, the inhibition was -13.7% (inactive). For `O=C(N=Nc1c(O)[nH]c2ccccc12)c1ccc(CN2CCOCC2)cc1`, the inhibition was 8.21% (inactive). For `COc1ccc(C(=O)C(Cc2cc(C(C)=O)ccc2OC)N2CCCC2)cc1` (stereo unspecified), the inhibition was -6.51% (inactive). For `O=C(Nc1cccc(S(=O)(=O)N2CCOCC2)c1)c1cnccn1`, the inhibition was -6.33% (inactive). In the case of `Cn1c(-c2ccc(F)cc2)cnc1NCc1cccc([N+](=O)[O-])c1`, the inhibition is reported as 9.25% (inactive). For `COc1ccc(N2CCN(c3nc(Cl)nc(Nc4ccc(F)cc4)n3)CC2)cc1`, the inhibition was -8.76% (inactive). For `Fc1ccc(Nc2nc(N3CCOCC3)nc(N3CCOCC3)n2)cc1`, the inhibition was 4.25% (inactive). For `CCCOc1cc2c(C#N)c(N3CCCC3)nc(N)c2c(N)n1`, the inhibition was 1.34% (inactive). For `N#Cc1c(N)c(C#N)c(-c2ccc3c(c2)OCO3)c2c1CCCC2`, the inhibition was -3.29% (inactive). With `Nc1c(-c2ccc(Cl)cc2)cnc2ncnn12` the inhibition was 8.81% (inactive). In the case of `Nc1ncc(-c2ccc([N+](=O)[O-])cc2)cn1`, the inhibition is reported as 4.2% (inactive). For `Nc1ncncc1-c1ccc2ccccc2c1`, the inhibition was -7.33% (inactive). In the case of `O=[N+]([O-])c1ccc(-c2cnc[nH]2)cc1`, the inhibition is reported as 1.02% (inactive). With `COc1ccc2cc(C(=O)C3CCCN(C(=O)c4cnccn4)C3)ccc2c1` (stereo unspecified) the inhibition was 8.69% (inactive). With `CCc1ccccc1NC1=NCC(=O)N1C1CCCC1` the inhibition was 0.33% (inactive). For `COc1ccc(Nc2nc(C)cc(C)c2C#N)c(OC)c1`, the inhibition was -0.58% (inactive). For `COc1ccccc1CNC(=O)C1CCCN(S(C)(=O)=O)C1` (stereo unspecified), the inhibition was -3.93% (inactive).
